# According to PubChem BioAssay (NCATS):
# Values without a mark were called inactive. Records with an inconclusive call do not appear. A call without a number means that no potency is given here. The source made the active and inactive calls. Unless noted, calls come from the whole dose curve; as a rule, active = well fitted curve in the direction sought with a large enough effect; inconclusive = small, poorly fitted or top-dose-only effect, or another doubt; inactive = no such curve, though single readings can be large; an effect the other way counts as inactive or inconclusive.
# Tests used:
# [1] = target: DNA dC->dU-editing enzyme APOBEC-3G (Homo sapiens) (UniProt Q9HC16); assay: qHTS for inhibitors of Vif-A3G interactions: Validation (AID 588379)
# Sequence of DNA dC->dU-editing enzyme APOBEC-3G (Homo sapiens) (Q9HC16 whole entry, looked up): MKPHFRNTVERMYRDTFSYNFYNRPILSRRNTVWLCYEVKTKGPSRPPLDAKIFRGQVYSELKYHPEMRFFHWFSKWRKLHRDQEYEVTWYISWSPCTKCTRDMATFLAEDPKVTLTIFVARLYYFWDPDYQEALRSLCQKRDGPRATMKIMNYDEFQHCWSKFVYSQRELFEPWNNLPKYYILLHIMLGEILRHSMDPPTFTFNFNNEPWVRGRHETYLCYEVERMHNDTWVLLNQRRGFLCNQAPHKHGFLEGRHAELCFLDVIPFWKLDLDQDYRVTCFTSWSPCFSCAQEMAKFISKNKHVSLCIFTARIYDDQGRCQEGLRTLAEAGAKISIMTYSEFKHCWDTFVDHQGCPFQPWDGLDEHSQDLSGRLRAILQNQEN
# In short: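 Yellow fluorescence (Ex 488, Em 500-530) of Vif-coexpressing HeLa A3G-eYFP cells, scanned by Acumen cytometer, reports blocked A3G degradation. Cells plated at 700/well overnight at 37 deg C before compound addition, then a further overnight compound incubation at 37 deg C.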
# [2] = system: Zika virus NS2B-NS3 protease; assay: Primary screen GU AMC qHTS for Zika virus inhibitors (AID 1347154); note: nearly all actives have a fitted effect of over 70% in size
# In short: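 Fluorogenic AMC-substrate cleavage by noncovalent NS2B-NS3 protease complex (25 nM, pH 8.0 Tris buffer with Tween 20) followed for 15 minutes at room temperature (~20% conversion). Percent inhibition from ex340/em450 signal change, fitted by 4-parameter Hill equation.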
# [3] = target: Rap guanine nucleotide exchange factor 3 (Homo sapiens) (UniProt O95398); assay: Confirmatory qHTS for antagonist of cAMP-regulated guanine nucleotide exchange factor 3 (EPAC1) (AID 1645880); note: nearly all actives have a fitted effect of over 55% in size
# Sequence of Rap guanine nucleotide exchange factor 3 (Homo sapiens) (O95398 whole entry, looked up): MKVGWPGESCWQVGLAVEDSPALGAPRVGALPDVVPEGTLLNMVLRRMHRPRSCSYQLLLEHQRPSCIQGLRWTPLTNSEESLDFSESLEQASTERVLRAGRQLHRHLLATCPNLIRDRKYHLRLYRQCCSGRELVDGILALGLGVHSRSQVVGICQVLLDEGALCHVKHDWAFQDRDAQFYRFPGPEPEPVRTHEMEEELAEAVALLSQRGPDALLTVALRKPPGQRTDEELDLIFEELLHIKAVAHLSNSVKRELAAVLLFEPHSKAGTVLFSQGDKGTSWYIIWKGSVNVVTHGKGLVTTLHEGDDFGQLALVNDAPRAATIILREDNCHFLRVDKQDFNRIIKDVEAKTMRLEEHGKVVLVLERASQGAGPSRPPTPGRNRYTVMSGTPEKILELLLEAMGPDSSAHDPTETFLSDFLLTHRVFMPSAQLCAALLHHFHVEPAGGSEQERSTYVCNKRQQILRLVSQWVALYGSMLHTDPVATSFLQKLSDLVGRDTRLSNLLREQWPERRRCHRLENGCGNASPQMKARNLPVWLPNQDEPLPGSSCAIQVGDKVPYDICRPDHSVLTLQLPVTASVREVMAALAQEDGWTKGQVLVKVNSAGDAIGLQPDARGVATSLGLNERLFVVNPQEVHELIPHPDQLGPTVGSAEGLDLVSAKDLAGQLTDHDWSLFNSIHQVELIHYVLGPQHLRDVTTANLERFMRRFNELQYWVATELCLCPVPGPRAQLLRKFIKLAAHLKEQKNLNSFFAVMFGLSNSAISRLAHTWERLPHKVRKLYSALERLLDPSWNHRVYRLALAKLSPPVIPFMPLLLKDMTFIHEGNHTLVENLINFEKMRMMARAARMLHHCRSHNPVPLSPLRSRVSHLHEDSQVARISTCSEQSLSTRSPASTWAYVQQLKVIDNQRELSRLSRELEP
# In short: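 Released BODIPY-GDP fluoresces less than Rap1-bound BODIPY-GDP; the signal is followed at 480/540 nm at 5-min intervals over 30 min, after 5 min at room temperature. Reactions contain 100 nM EPAC1, 250 nM RAP1B-BODIPY-GDP and 50 uM GDP; results are normalized to ATA and DMSO.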
# [4] = target: Rap guanine nucleotide exchange factor 3 (Homo sapiens) (UniProt O95398); assay: Confirmatory qHTS for agonist of cAMP-regulated guanine nucleotide exchange factor 3 (EPAC1) (AID 1645881);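 note: EPAC1 catalysed release of BODIPY-GDP from Rap1B seen as fluorescence loss; nearly all actives have a fitted effect of over 75% in size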
# [5] = target: Rap guanine nucleotide exchange factor 4 (Homo sapiens) (UniProt Q8WZA2); assay: Confirmatory qHTS for agonist of cAMP-regulated guanine nucleotide exchange factor 4 (EPAC2) (AID 1645884);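 note: nucleotide exchange releases bodipy-GDP from Rap1 and this lowers its fluorescence; nearly all actives have a fitted effect of over 65% in size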
# [6] = target: Rap guanine nucleotide exchange factor 4 (Homo sapiens) (UniProt Q8WZA2); assay: Confirmatory qHTS for antagonist of cAMP-regulated guanine nucleotide exchange factor 4 (EPAC2) (AID 1645885); note: nearly all actives have a fitted effect of over 25% in size
# [7] = target: Cytochrome P450 1A2 (Homo sapiens) (UniProt P05177); assay: p450-cyp1a2 (AID 410; calls by dose curve; note: potency is the fitted concentration of half-maximal effect)
# Sequence of Cytochrome P450 1A2 (Homo sapiens) (P05177 whole entry, looked up): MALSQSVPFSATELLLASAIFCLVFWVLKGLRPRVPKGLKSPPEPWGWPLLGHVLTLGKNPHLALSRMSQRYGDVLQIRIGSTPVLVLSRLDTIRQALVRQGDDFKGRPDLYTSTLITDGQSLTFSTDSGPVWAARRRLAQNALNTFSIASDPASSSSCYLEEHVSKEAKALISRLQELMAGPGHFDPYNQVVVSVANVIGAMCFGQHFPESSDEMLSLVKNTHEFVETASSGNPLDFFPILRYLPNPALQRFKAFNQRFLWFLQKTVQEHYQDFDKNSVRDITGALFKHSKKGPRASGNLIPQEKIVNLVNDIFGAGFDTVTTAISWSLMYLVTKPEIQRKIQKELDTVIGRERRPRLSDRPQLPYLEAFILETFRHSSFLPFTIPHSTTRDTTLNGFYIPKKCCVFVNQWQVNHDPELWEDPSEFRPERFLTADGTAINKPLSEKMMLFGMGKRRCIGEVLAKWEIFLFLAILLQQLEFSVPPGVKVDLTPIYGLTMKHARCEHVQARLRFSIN
# In short: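 Read-out is luminescence from luciferin produced by CYP1A2 demethylation of Luciferin-ME (100uM, at Km). Detection reagent stopped the 60 min NADPH-dependent reaction; signals were normalized to 57 uM furafylline.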
# [8] = target: Glucocorticoid receptor (Homo sapiens) (UniProt P04150); assay: GR-GFP Redistribution (AID 450;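 active = compounds whose dose series gives a full or clear partial fitted curve of increased nuclear translocation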; note: potency is the fitted concentration of half-maximal effect); conditions: U2OS GR-GFP nuclear translocation, laser cytometry, 2 h
# Sequence of Glucocorticoid receptor (Homo sapiens) (P04150 whole entry, looked up, the tested form may be a part): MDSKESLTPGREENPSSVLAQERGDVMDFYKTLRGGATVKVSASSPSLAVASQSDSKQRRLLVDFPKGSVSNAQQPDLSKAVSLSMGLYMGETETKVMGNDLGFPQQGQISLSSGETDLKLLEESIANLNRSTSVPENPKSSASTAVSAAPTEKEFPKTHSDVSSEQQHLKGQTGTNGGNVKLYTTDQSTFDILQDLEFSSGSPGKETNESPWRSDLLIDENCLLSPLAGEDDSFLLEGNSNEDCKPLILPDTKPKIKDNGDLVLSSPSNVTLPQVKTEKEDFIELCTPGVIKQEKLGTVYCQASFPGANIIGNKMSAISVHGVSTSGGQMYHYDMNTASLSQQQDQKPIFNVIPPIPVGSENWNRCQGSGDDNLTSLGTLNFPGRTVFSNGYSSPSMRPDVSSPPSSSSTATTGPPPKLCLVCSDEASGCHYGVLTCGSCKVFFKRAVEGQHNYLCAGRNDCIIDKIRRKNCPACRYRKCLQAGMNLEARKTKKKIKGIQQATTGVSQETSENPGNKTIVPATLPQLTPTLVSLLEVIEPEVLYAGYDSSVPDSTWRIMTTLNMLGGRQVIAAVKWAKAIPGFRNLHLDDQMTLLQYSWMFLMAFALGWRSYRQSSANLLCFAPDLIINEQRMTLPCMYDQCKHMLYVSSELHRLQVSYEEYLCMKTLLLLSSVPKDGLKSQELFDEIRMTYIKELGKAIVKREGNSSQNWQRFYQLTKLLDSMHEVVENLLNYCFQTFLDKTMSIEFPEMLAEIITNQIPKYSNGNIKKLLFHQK
# [9] = target: Glucocorticoid receptor (Homo sapiens) (UniProt P04150); assay: GR-EFC Redistribution (AID 451; calls by dose curve; note: potency is the fitted concentration of half-maximal effect); conditions: CHO-K1 GR-EFC translocation, beta-gal luminescence, 2 h
# In short: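 Translocation of GR-ED fusion to nuclear EA restores b-gal, read by luminescence after 1 h room-temperature detection. Engineered CHO-K1 biosensor cells, 1,000/well, exposed 2 h at 37 C to titrations up to 46 uM final.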
# [10] = target: Cytochrome P450 2C9 (Homo sapiens) (UniProt P11712); assay: qHTS Assay for Inhibitors and Substrates of Cytochrome P450 2C9 (AID 883); note: potency is the fitted concentration of half-maximal effect; nearly all actives have a fitted effect of over 60% in size
# In short: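 Turnover of Luciferin-H (100uM, KM) by 10nM human CYP2C9 was measured over 60 min at 37C with NADPH regeneration; inhibitors and some substrates reduce luminescence. Data normalized to sulphaphenazole 57uM.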
# [11] = target: Cytochrome P450 3A4 (Homo sapiens) (UniProt P08684); assay: qHTS Assay for Activators of Cytochrome P450 3A4 (AID 885); note: nearly all actives have a fitted effect of over 65% in size
# In short: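 CYP3A4 activity: Luciferin-PPXE O-dealkylation, 25uM substrate, 200mM KPO4, RT throughout. Read-out is luciferase luminescence; higher values reflect activation.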
# [12] = target: Cytochrome P450 2C19 (Homo sapiens) (UniProt P33261); assay: qHTS Assay for Inhibitors and Substrates of Cytochrome P450 2C19 (AID 899); note: potency is the fitted concentration of half-maximal effect; nearly all actives have a fitted effect of over 60% in size
# Sequence of Cytochrome P450 2C19 (Homo sapiens) (P33261 whole entry, looked up): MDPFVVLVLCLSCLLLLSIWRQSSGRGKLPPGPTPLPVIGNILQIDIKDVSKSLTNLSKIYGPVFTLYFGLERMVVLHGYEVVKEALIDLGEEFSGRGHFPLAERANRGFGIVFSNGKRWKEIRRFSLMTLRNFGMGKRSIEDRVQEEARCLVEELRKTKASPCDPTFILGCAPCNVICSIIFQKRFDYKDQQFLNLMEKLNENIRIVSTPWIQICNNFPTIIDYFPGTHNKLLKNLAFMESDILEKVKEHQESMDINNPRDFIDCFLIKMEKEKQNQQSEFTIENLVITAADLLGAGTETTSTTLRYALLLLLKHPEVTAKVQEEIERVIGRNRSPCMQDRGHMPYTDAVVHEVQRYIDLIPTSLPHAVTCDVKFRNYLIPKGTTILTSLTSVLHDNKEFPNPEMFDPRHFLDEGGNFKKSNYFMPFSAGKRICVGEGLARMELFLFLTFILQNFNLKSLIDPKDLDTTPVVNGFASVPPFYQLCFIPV
# In short: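 Reactions contain 5nM enzyme, 10uM Luciferin-H EGE (KM) and 50mM KPO4; compound preincubates 10 min at 37C, NADPH regeneration starts turnover for 60 min. Luminescence after detection reagent gives activity.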
# [13] = target: Mitogen-activated protein kinase 10 (Mus musculus) (UniProt Q61831); assay: JNK3 AlphaScreen Assay (AID 530; active = well fitted curve in either direction with a large enough effect, not every such curve was filed as active;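 note: kinase came from lysate of stimulated human HepG2 cells; signal reports phosphorylation of biotinylated GST-cJun 1-79 at Ser73 with 10 µM ATP; series mostly up to about 57 µM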)
# In short: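 Kinase buffer: 20 mM Tris-HCl pH 7.6, 10 mM MgCl2, 1 mM DTT, 0.1 mM Na3VO4, 0.01% Tween-20; ATP 10 uM. Substrate biotin-GST-cJun(1-79), enzyme from activated HepG2 lysates. Detection by Ser73 phospho-antibody AlphaScreen.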
# [14] = target: 3',5'-cyclic-AMP phosphodiesterase 4B (Homo sapiens) (UniProt Q07343); assay: qHTS Assay for Inhibitors of PDE-IV (AID 607; active = well fitted activation curve with a large enough effect in the main read-out, with a control signal flat, not every such curve was filed as active)
# Sequence of 3',5'-cyclic-AMP phosphodiesterase 4B (Homo sapiens) (Q07343 whole entry, looked up): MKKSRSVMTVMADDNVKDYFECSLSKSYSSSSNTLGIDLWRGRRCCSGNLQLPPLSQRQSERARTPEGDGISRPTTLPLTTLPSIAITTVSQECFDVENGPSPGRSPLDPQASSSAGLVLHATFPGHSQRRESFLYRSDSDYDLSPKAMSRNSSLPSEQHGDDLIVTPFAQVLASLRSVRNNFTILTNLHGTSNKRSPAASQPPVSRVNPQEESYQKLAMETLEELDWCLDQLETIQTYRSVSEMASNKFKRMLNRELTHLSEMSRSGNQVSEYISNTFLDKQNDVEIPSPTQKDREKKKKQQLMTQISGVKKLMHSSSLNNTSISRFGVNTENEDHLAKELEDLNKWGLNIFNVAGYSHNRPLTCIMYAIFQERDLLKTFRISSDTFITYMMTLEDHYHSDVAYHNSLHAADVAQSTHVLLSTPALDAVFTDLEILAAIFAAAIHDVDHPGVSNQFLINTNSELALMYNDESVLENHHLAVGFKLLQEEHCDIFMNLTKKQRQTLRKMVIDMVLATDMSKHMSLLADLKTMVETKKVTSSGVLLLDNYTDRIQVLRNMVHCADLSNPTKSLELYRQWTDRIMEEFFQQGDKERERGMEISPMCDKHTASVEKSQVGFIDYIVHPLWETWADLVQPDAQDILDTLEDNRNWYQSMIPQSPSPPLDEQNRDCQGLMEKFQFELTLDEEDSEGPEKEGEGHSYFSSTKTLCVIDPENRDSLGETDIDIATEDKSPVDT
# In short: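 ACTOne HEK293 cells carry a modified cAMP-gated CNG channel and express endogenous PDE4; plated 1000 cells/well, compounds up to 22.9 uM final. Membrane-potential dye fluorescence (ex 535/em 590) was read; parental cells received 10 uM forskolin + 100 uM RO 20-1724.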
# [15] = target: Ubiquitin carboxyl-terminal hydrolase 1 (Homo sapiens) (UniProt O94782); assay: Inhibitors of USP1/UAF1: Pilot qHTS (AID 504865);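 note: rhodamine fluorescence freed from ubiquitin-rhodamine substrate followed over time; top concentration of the series differs between compounds; nearly all actives have a fitted effect of over 35% in size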
# Sequence of Ubiquitin carboxyl-terminal hydrolase 1 (Homo sapiens) (O94782 whole entry, looked up): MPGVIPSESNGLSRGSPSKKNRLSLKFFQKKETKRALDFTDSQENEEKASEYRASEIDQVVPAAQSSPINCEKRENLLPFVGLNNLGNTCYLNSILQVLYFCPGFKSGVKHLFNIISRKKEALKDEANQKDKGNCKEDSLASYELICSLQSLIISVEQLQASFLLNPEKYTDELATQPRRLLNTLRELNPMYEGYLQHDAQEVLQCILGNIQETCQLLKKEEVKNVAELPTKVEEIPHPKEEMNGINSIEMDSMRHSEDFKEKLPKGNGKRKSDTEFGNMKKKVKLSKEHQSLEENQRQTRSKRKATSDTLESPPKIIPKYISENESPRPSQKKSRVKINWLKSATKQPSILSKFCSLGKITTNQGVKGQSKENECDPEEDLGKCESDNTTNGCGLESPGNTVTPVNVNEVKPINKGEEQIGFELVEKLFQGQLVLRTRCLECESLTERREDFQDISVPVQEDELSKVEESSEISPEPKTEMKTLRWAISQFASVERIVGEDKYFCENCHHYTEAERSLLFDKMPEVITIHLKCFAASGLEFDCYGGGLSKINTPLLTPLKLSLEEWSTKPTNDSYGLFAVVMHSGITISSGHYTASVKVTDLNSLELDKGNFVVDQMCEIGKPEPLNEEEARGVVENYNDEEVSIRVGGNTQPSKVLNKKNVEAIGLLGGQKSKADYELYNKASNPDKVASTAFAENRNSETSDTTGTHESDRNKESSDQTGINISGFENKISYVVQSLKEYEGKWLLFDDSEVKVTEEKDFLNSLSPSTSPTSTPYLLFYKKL
# In short: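 USP1/UAF1 complex at 1 nM preincubated 15 min at room temperature with compound, then Ub-Rho substrate added at 150 nM final. Fluorescence (480/540 nm) read kinetically in 50 mM HEPES pH 7.8, 0.5 mM EDTA, 1 mM TCEP, 0.1 mg/ml BSA, 0.01% Tween-20.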
# [16] = Confirmatory screen GU Rhodamine qHTS for Zika virus inhibitors qHTS (AID 1347157); note: potency is the fitted concentration of half-maximal effect; nearly all actives have a fitted effect of over 70% in size
# In short: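 A qHTS format was used, with compound concentrations ranging up to 114 microM. Each compound was preincubated with 25 nM NS2B-NS3 protease, and the substrate was then added at 1.5 microM. Curves were fitted with a 4-parameter Hill model.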
# [17] = ZIKV-mCherry secondary qHTS for Zika virus inhibitors (AID 1347158); note: top concentration of the series differs between compounds
# In short: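 This orthogonal imaging screen measured ZIKV-mCherry infection of Vero cells exposed to compound, MOI 1, 48-72 h. Percent infection came from segmented nuclei scored mCherry-positive above 3 SD of negative controls.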
# [18] = system: Zika virus NS2B-NS3 protease (linked); assay: 384 well plate NINDS AMC confirmatory qHTS for Zika virus inhibitors (AID 1347163); note: potency is the fitted concentration of half-maximal effect; nearly all actives have a fitted effect of over 50% in size
# In short: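 Enzyme (5, 30 or 60 nM final) first met test compounds for ~15 min. The AMC-tagged peptide Ac-VKTGKR-AMC followed at 30 microM. Fluorescence was then recorded at 25 min and scaled against no-enzyme and no-inhibitor wells.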
smiles,measurement,setting,value
CN1[C@@H]2CC(OC(=O)[C@H](CO)c3ccccc3)C[C@@H]1[C@H]1O[C@H]12 (stereo not given in full),Potency,[1],inactive
same,Potency,[2],inactive
same,Potency,[3],inactive
same,outcome,[4],inactive
same,outcome,[5],inactive
same,Potency,[6],inactive
CCCCCN=c1ccn(Cc2ccccc2)c2ccccc12,Potency,[7],25.1 µM (active)
same,Potency,[8],> 46 µM
same,Potency,[9],> 46 µM
same,Potency,[10],0.316 µM (active)
same,Potency,[11],inactive
same,Potency,[12],0.251 µM (active)
same,Potency,[1],inactive
same,Potency,[2],inactive
N=C(N)SCCc1ccc(OCc2ccc([N+](=O)[O-])cc2)cc1,Potency,[7],31.6 µM (active)
same,Potency,[8],> 46 µM
same,Potency,[9],> 46 µM
same,Potency,[13],inactive
same,Potency,[14],inactive
same,Potency,[15],inactive
same,Potency,[1],inactive
same,Potency,[2],inactive
OC[C@H]1NC[C@@H](O)[C@@H](O)[C@H]1O,Potency,[7],inactive
same,Potency,[8],> 46 µM
same,Potency,[9],> 46 µM
same,Potency,[13],inactive
same,Potency,[14],inactive
same,Potency,[15],inactive
same,Potency,[1],inactive
same,Potency,[2],inactive
N[C@@H](Cn1ccc(=O)n(Cc2ccccc2C(=O)O)c1=O)C(=O)O,Potency,[7],inactive
same,Potency,[8],> 46 µM
same,Potency,[9],> 46 µM
same,Potency,[13],inactive
same,Potency,[14],inactive
same,Potency,[1],inactive
same,Potency,[2],inactive
CCN(Cc1cccc(S(=O)(=O)O)c1)c1ccc(C(=C2C=CC(=[N+](CC)Cc3cccc(S(=O)(=O)O)c3)C=C2)c2ccc(O)cc2S(=O)(=O)O)cc1,Potency,[16],4.47 µM (active)
same,Potency,[17],inactive
same,Potency,[18],63.1 µM (active)
